Hit rate of the full screen: of about 68,000 compounds, about 2,700 (4%) showed an effect of 50% or more. The sample holds strong results, similar compounds and a random draw of the others, so the mix is not that of the screen.
system: Plasmodium berghei; experiment: Screen against P. berghei liver stage (PbLuc), transformed with Luciferase, at 2uM; type: functional, HepG2; conditions: tested at 2 uM

Row | Structure (SMILES) | INHIBITION [%]
1 | O=C(Nc1ccc(N2CCCC2)nc1)N1CCc2sccc2C1 | -19.54
2 | Cc1nc(C)c(C(=O)N2CCCc3c(F)ccc(F)c32)o1 | 44.71
3 | O=C(NCc1nnc2n1CCCC2)c1ccc(C2CCCO2)s1 (centres undefined) | 29.22
4 | Cc1nc(CN2CCCC2c2noc(C3CC3)n2)nc2ccccc12 (centres undefined) | 22.29
5 | O=C(CO)N1CCCC2(CCC(=O)N(CC3CC3)C2)C1 (centres undefined) | 62.38
6 | CC(=O)N(C)C1CCN(c2ncc3c(n2)CCN3c2ccccc2)C1 (centres undefined) | -13.72
7 | O=C(N[C@@H]1CN(Cc2ccccc2)C[C@@H]2CCCO[C@@H]21)C1CC1 | 50.9
8 | COCCCN(C)C(=O)Cn1cccc(OC)c1=O | 50.59
9 | Cc1cnn(CCNCC(O)COc2ccc(F)cc2)c1 (centres undefined) | -0.05
10 | CN(C)c1cc(CNC(=O)c2cnccn2)ccn1 | -14.75
11 | CCN1CCN(C(=O)c2ccc(=O)n(C)c2)c2ccccc21 | -22.63
12 | COCCc1ncc(CN2C[C@@H](C(=O)O)[C@H](C(C)C)C2)cn1 | -59.6
13 | CN(C)CCCNCCC(Cc1ccccc1)C1CCOC(C)(C)C1 (centres undefined) | -18.52
14 | CCOCc1nnc(NCc2ccsc2)o1 | -19.14
15 | CCCS(=O)(=O)N1CCc2nc(N3CCOCC3)nc(N(C)C)c2C1 | 40.64
16 | COc1nn(C)cc1C(=O)NCC(OC)c1ccccc1C (centres undefined) | 24.09
17 | FC1(F)CCN(Cc2ccccn2)CC12CCN(c1cccnc1)C2 (centres undefined) | 2.07
18 | Cc1csc(CN(C)C(=O)Nc2cc(F)cc(N3CCCC3)c2)n1 | 0.12
19 | O=C(c1cc(F)cc(F)c1)N1C[C@H]2CNC[C@H]2C1 | 51.81
20 | CCOC(=O)N1CCC(NC(C)Cc2cc(C)n[nH]2)CC1 (centres undefined) | -0.88
21 | Cc1oc(-c2nc(C#N)c(NC(C)C)o2)cc1S(=O)(=O)N1CCCCC1 | 28.39
22 | CCS(=O)(=O)c1ccc2oc([C@H]3CCN(Cc4ccccc4)C3)nc2c1 | 55.66
23 | O=C(CCn1cccn1)NCCOc1cccc(Cl)c1 | 8.78
24 | Cc1cncc(C2CCCN(C(=O)c3ccc(C)[nH]c3=O)C2)n1 (centres undefined) | 17.71
25 | O=C(COCc1ccco1)Nc1cc(C(F)(F)F)c[nH]c1=O | 66.2
26 | CC(=O)Nc1ccc2nc(-c3nccn3C[C@@H]3CCCO3)ccc2c1 | 25.13
27 | CC(=O)c1ccccc1-c1cc(C(=O)O)cc(S(=O)(=O)NC(C)C)c1 | 17.48

Row | Structure (SMILES) | INHIBITION [%]
28 | CNC(=O)[C@@H](C1CCCCC1)N1CCC[C@H]1C(=O)N(C)CCN(C)C | 27.65
29 | Cc1nnsc1C(=O)N1CCN(CC2CC2)[C@@H]2CS(=O)(=O)C[C@@H]21 | 0.54
30 | Cc1ccc(NC2CCN(C(=O)c3cccnc3O)CC2)nn1 | -31.57
31 | CCS(=O)(=O)N1C[C@H]2CC[C@](O)(c3ccc(C)cc3)[C@H]2C1 | 38.23
32 | CN(CCc1ccncc1)Cc1nccn1Cc1ccccc1 | 33.78
33 | COc1cc2nc3n(c(=O)c2cc1OC)CCN(C(=O)C1CCC1)CC3 | -50.24
34 | CC(C)N1CCC(c2n[nH]cc2S(C)(=O)=O)CC1 | 53.59
35 | Cc1ncoc1C(=O)N1CCOC(CC2CCCCC2)C1 (centres undefined) | -78.64
36 | CCCc1nnc(N2CCN(c3ccccc3OCC)CC2)o1 | -11.34
37 | COc1ccc2c(c1)CCN2Cc1nc2c(cnn2C)c(=O)[nH]1 | 52.17
38 | COc1cccc(OCC2CCCN(C(=O)CCCn3cccn3)C2)c1 (centres undefined) | 31.51
39 | CCn1cnnc1C1CCN(C(=O)c2cc(OC)ccc2OC)CC1 | -33.61
40 | CCn1ccnc1CN1CCCN(C(=O)c2cc[nH]n2)CC1 | 0.74
41 | CCC(O)CN1CCN(C(=O)c2ccn(-c3ccccc3)n2)CC1 (centres undefined) | 14.97
42 | Cc1nc(C)n(CC2CCCCN2CC(=O)Nc2cccnc2)n1 (centres undefined) | -12.75
43 | O=C(c1nc2sccn2c1-c1ncc[nH]1)N1CCCCC1 | -1.65
44 | CCc1ncncc1C(=O)Nc1ccc2ccn(CCN(C)C)c2c1 | 38.87
45 | NC(=O)C1CCN(CC(=O)N(Cc2ccccc2)Cc2nccs2)CC1 | 26.93
46 | COc1nc2ccn(CCc3cnccn3)c(=O)c2cc1C#N | -32.52
47 | CC(C)c1ncc(CN2CCCC(CO)C2)cn1 (centres undefined) | 1.42
48 | Cc1nc(C(=O)N2CC[C@@]3(C[C@@H](NS(C)(=O)=O)CCO3)C2)cs1 | 68.95
49 | COCCC1(CNC(=O)NCC2CCCS2)CCCC1 (centres undefined) | 55.39
50 | CS(=O)(=O)CCNC1CCCN(Cc2noc(C3CC3)n2)C1 (centres undefined) | 33.52
51 | Cc1nonc1CN(C)Cc1c[nH]nc1-c1ccc(F)cc1F | 2.59
52 | O=C(Cc1cccs1)NCC1COCc2c(-c3ccoc3)nnn2C1 (centres undefined) | 24.34
53 | CCCC1COCCN1Cc1ccc(NC(C)=O)cc1 (centres undefined) | 48.17
54 | O=C(Nc1ccc2c(c1)OCO2)N1CCN(CCn2ccnc2)CC1 | 58.59

Reference: ChEMBL document CHEMBL4513216, “Probing the Open Global Health Chemical Diversity Library for Multistage-Active Starting Points for Next-Generation Antimalarials” (ACS Infect Dis, 2020)
